This is an account of results in the supplement of paper PMC3334620.

Whole data set: some 33,000 sequences, median “E-score (-0.5 to 0.5)” near -0.054, cut for the highest 2% near 0.39. The entries come from a sample that favours the highest values as a whole.

Sequence of UniProt Q05854 (Q05854 whole entry, the tested form may be a part): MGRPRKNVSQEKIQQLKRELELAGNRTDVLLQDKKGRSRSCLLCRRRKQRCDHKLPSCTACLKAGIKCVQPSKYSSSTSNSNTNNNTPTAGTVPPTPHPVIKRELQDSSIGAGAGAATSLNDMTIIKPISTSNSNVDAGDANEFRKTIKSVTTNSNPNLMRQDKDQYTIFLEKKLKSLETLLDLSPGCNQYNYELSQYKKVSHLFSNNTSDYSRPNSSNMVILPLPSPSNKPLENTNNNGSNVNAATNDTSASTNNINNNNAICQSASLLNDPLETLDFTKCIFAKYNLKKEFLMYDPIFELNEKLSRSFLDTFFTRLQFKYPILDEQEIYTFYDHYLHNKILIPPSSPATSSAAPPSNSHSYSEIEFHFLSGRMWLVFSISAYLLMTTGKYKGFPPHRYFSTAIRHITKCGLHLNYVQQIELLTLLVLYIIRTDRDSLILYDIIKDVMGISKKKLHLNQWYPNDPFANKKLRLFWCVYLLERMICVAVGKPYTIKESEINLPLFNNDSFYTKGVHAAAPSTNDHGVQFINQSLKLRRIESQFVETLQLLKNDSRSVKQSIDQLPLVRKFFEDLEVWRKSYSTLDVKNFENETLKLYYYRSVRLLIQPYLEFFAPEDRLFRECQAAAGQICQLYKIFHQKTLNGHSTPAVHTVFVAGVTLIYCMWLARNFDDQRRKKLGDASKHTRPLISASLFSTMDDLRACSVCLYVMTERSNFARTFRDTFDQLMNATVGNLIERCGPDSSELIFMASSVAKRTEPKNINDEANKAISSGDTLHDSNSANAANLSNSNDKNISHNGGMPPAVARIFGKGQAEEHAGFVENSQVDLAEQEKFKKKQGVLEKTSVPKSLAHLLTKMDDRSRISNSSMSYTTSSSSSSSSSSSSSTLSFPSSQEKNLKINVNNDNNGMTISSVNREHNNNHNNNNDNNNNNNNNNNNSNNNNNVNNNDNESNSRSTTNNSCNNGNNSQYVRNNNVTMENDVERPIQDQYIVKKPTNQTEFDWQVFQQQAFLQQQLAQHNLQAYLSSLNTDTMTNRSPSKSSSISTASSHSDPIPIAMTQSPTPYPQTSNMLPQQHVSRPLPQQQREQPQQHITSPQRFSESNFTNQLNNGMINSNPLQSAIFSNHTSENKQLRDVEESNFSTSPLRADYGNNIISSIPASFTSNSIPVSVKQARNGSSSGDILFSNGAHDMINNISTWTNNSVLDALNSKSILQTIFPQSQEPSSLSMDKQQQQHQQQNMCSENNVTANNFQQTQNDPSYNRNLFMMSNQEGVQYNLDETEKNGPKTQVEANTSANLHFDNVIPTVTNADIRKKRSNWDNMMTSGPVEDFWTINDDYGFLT

The target in the assay is Ylr278c (UniProt Q05854). Put plainly: PBM E-score (8-mer binding enrichment) (E-score (-0.5 to 0.5)); higher = stronger / more preferred TF binding. The settings on record: protein concentration: 200 nM; construct: GST-DNA-binding domain. A digest of the protocol:
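Using PURExpress in vitro transcription/translation, GST-tagged yeast transcription factors were made in full-length or DNA-binding-domain form. These were applied at about 100-200 nM to double-stranded universal all-10-mer Agilent arrays, and bound protein was detected with fluorescent anti-GST. Scans were normalised with masliner before the Universal PBM Analysis Suite assigned E-scores to ungapped eight-base words pooled with their reverse complements.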
Turning to CTGGAAAA, the “PBM E-score” value was -0.00229.
Under GATCCGAC stands 0.285; under CCATAGGG, -0.154; under ATCCTCCG, 0.431.
As to TCCTCCCA, the “PBM E-score” value is 0.0879.
Under GTAGCGAC stands -0.186; under TCCGACAA, 0.39; under CCTCGGAG, 0.456.
Next, CCCGACGA: 0.213; CCCCGGGG: 0.412.
Under AGGTTGGG stands -0.122.
Take CAACCGGA: the “PBM E-score” value was determined as 0.414.
Under CTCCCCGC stands 0.288; under CCAGCGCA, 0.0176; under ACCTCTCA, 0.0413.
Next, CGCAATTC: 0.201; ATGCAAGA: -0.214; CTGGGATC: -0.101.
For the sequence AAACCCGC, the “PBM E-score” value is 0.287.
Next, TACGCGAA: -0.0238; TGGAGACA: -0.227.
Regarding ACTCGGCG, the “PBM E-score” value was 0.256.
Under CAGGTTCC stands 0.0369; under ACATTGCA, -0.0533.
Under AACCTCCG stands 0.466.
Next, AATCGAGA: -0.115.
Consider CCGTCGGC, for which the “PBM E-score” value is 0.366.
Next, CCGGGGAA: 0.399.
Under ACTCCTGA stands 0.0258; under AGTTAGAC, -0.0203; under CCACTTCC, 0.0941.
Next, CAACTTCC: 0.22.
As for ACGGACCG, the “PBM E-score” value is 0.335.
Next, CGTCTGGA: -0.166; CGTTTTGA: -0.142; CACGGACG: 0.22.
In the case of CCGCTCCC, the “PBM E-score” value was found to be 0.191.
Under CGAGCGGA stands 0.381; under AGCCGGAA, 0.43; under CCTAGTAA, 0.00285.
Next, CCGTTGAC: 0.0534; GCTCGGAA: 0.338.
Next, CACTCGGA: 0.329; AAGGTCCG: 0.426.
Regarding AAATCCGC, the “PBM E-score” value was found to be 0.401.
Under AATTAGCT stands 0.0507.
Next, GGCGCGGA: 0.352; CCCTCCCA: 0.0446.
In the case of ATCCGACG, the “PBM E-score” value is 0.367.
Consider GCCGCGGA, for which the “PBM E-score” value was 0.409.
On to TAGGACAA, for which the “PBM E-score” value is -0.233.
Next, CCCACTGA: -0.155; AAATCTGA: -0.0879; GCGGACAC: 0.216.
As to AATCCCCA, the “PBM E-score” value is -0.0702.
With ATTCGCTC, the “PBM E-score” value is 0.0759.
In the case of CTGAGGTC, the “PBM E-score” value was found to be -0.297.
Next, CACTCCTG: -0.0899.
On to TACATTCA, for which the “PBM E-score” value is -0.223.
Under GGCATCTA stands -0.0448; under CGGATTCC, 0.427; under ATTCTCCG, 0.474.
With ATCCGCCA, the “PBM E-score” value was 0.196.
Next, CACTGGCC: -0.0953.
Turning to ATTTTAAA, the “PBM E-score” value turned out to be 0.0686.
As to GCTCTCCC, the “PBM E-score” value was -0.0961.
Turning to ACCGGATA, the “PBM E-score” value was 0.265.
Turning to AAACCCGA, the “PBM E-score” value is 0.384.
Under CCAGCATC stands -0.0271.
Under ATACCGTC stands 0.153.
Under CGGGGGTA stands 0.334; under GATCGGAC, 0.434.
Consider ATTCCAGC, for which the “PBM E-score” value was -0.104.
As to TCCGAAAA, the “PBM E-score” value was determined as 0.431.
Next, TACCCCGA: 0.411; GGAACCAC: 0.0576; TCCGCGGA: 0.44.
Under ACCGGGCA stands 0.279; under CGTTCGGA, 0.41.
Next, ACGACACC: 0.0263; ACTAAGGG: -0.0488.
Turning to AAACCGGC, the “PBM E-score” value was 0.356.
Under AGTCCGCG stands 0.369; under ACGATCCG, 0.283.
Consider AGGACCCG, for which the “PBM E-score” value turned out to be 0.158.
Under GCTCCAAA stands -0.172.
As to CGGCATTA, the “PBM E-score” value amounted to 0.405.
Next, ATCCCCGC: 0.393; ACTCCGTA: 0.443; AAGACGCA: -0.074.
Regarding CTCTTCTC, the “PBM E-score” value was -0.106.
As to CACGGATC, the “PBM E-score” value is 0.242.
In the case of ATCAAGAC, the “PBM E-score” value is -0.00757.
Under ATCCCTAA stands -0.254; under ATACCCCA, 0.00063.
Next, GGGCCGAA: 0.198.
As for AGGCGCCG, the “PBM E-score” value is 0.206.
